The values below come from PubChem BioAssay AID1611 (NINDS Approved Drug Screening Program, 2009).

The structures appear in SMILES notation. Several values for one entry are separate records, joined by “and”; a condition that tells them apart may be missing. Equal values may be shown once.

This assay in a line: inducers of human heat shock response, cell-based, HSE luciferase (AID 1611). The note with it: human cells, HSE-luciferase heat shock reporter; stronger effect = higher value.
`COc1ccc2cc([C@H](C)C(=O)O)ccc2c1`: the fold change was found to be 0.71.
Consider `O=c1[nH]cc(F)c(=O)[nH]1`, for which the fold change amounted to 0.52.
Take `C[C@@H]1O[C@@H](O[C@H]2[C@H](Oc3cc(O)c4c(c3)O[C@H](c3ccc(O)cc3)CC4=O)O[C@H](CO)[C@@H](O)[C@@H]2O)[C@H](O)[C@H](O)[C@H]1O`: the fold change turned out to be 1.36.
As for `CC(=O)OCC1=C(C(=O)O)N2C(=O)[C@@H](NC(=O)Cc3cccs3)[C@H]2SC1`, the fold change was 1.09.
Under `Cc1cccc(Nc2ccccc2C(=O)O)c1C` stands 1.2; under `CC1(C)O[C@@H]2CC3C4C[C@H](F)C5=CC(=O)CC[C@]5(C)C4[C@@H](O)C[C@]3(C)[C@]2(C(=O)CO)O1` (stereo not given in full), 1.35; under `CN1C2CC[C@H]1CC(OC(=O)C(O)c1ccccc1)C2` (stereo not given in full), 1.12.
The result for `CCN(CC)C(C)CN1c2ccccc2Sc2ccccc21` (stereo not given) reads 1.55; that for `NCCCCCCNS(=O)(=O)c1cccc2c(Cl)cccc12`, 1.18 and 0.78.
The result for `Oc1cccc(O)c1` reads 1.06; that for `O=C1NS(=O)(=O)c2ccccc21`, 0.91; that for `N[C@@H]1[C@@H](O)[C@H](O)[C@@H](CO)O[C@H]1O`, 1.15.
`OCc1ccccc1O[C@@H]1O[C@H](CO)[C@@H](O)[C@H](O)[C@H]1O`: the fold change came out at 1.04.
Take `NNCCc1ccccc1`: the fold change is 0.93.
On to `CC[C@H]1CN2CCc3cc(OC)c(OC)cc3C2C[C@@H]1CC1NCCc2cc(OC)c(OC)cc21` (stereo not given in full), for which the fold change is 0.89.
On to `NC(=O)c1ccc[n+]([C@@H]2O[C@H](COP(=O)([O-])OP(=O)(O)OC[C@H]3O[C@@H](n4cnc5c(N)ncnc54)[C@H](O)[C@@H]3O)[C@@H](O)[C@H]2O)c1`, for which the fold change worked out at 1.11.
`NNc1nncc2ccccc12`: the fold change is 1.1.
With `O=C1C[C@@H](c2ccc(O)cc2)Oc2cc(O)cc(O)c21`, the fold change is 0.8.
As for `CN(C)CCOC(c1ccccc1)c1ccccc1` (tested in a mixture with another compound), the fold change was determined as 0.8.
Turning to `CCN(CC)CCOC(=O)C1(C2CCCCC2)CCCCC1`, the fold change turned out to be 0.64.
As for `O=C1c2c(O)cccc2Cc2cccc(O)c21`, the fold change worked out at 0.93.
Regarding `O=C(O)c1cc(=O)c2ccccc2[nH]1`, the fold change came out at 1.38.
In the case of `COc1c(C)c2c(c(O)c1C/C=C(\C)CCC(=O)O)C(=O)OC2`, the fold change stood at 0.85.
As to `COc1ccccc1OCC(O)CO` (stereo not given), the fold change was determined as 1.
Consider `Cc1ccccc1N1C(=O)c2cc(S(N)(=O)=O)c(Cl)cc2NC1C` (stereo not given), for which the fold change turned out to be 0.83.
As to `COc1ccc(C[C@H](N)C(=O)N[C@@H]2[C@@H](CO)OC(n3cnc4c(N(C)C)ncnc43)[C@@H]2O)cc1` (stereo not given in full), the fold change was 1.26.
With `O=C(O)CCC(=O)c1ccc(-c2ccccc2)cc1`, the fold change amounted to 1.02.
In the case of `NCCCCC(N)C(=O)NC(Cc1ccc(O)cc1)C(=O)NC(CCCCN)C(=O)O` (stereo not given), the fold change worked out at 0.95.
As for `CCCCC1(COC(=O)CCC(=O)O)C(=O)N(c2ccccc2)N(c2ccccc2)C1=O`, the fold change came out at 0.82.
Take `CC(C)NNC(=O)c1ccncc1`: the fold change amounted to 1.02.
The result for `CCCN(CCC)S(=O)(=O)c1ccc(C(=O)O)cc1` reads 0.78.
`N[C@@H]1CONC1=O`: the fold change amounted to 1.23.
On to `CC(C)CC(NC(=O)CCN)C(=O)O` (stereo not given), for which the fold change came out at 1.04.
In the case of `Cc1c(C(N)=O)cc([N+](=O)[O-])cc1[N+](=O)[O-]`, the fold change was determined as 1.05.
As for `O=C(CCCN1CC=C(n2c(=O)[nH]c3ccccc32)CC1)c1ccc(F)cc1`, the fold change came out at 0.88.
With `Nc1ccc(S(=O)(=O)Nc2cnc3ccccc3n2)cc1`, the fold change came to 1.17.
Turning to `CC(=C(CCOP(=O)(O)O)SC(=O)c1ccccc1)N(C=O)Cc1cnc(C)nc1N`, the fold change was found to be 0.96.
With `CN1C(C(=O)Nc2ccccn2)=C(O)c2sccc2S1(=O)=O`, the fold change stood at 0.84.
Consider `CC(=O)O[C@]1(C(C)=O)CCC2C3C=C(Cl)C4=CC(=O)[C@@H]5C[C@@H]5[C@]4(C)C3CC[C@@]21C` (stereo not given in full), for which the fold change was 9.01.
`NC(=O)NC1NC(=O)NC1=O` (stereo not given): the fold change amounted to 0.91.
